Consider 40 compounds from PubChem BioAssay AID493209 (National Center for Advancing Translational Sciences (NCATS), 2011).

Structures are written as SMILES. The source made the active and inactive calls.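 The calls were made as follows: active = compounds that raised 12-lipoxygenase product formation in the cuvette follow-up test, with a fitted potency; inactive = the rest, inconclusive results apart.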

Chain of Polyunsaturated fatty acid lipoxygenase ALOX12 (Homo sapiens) (P18054 whole entry, looked up): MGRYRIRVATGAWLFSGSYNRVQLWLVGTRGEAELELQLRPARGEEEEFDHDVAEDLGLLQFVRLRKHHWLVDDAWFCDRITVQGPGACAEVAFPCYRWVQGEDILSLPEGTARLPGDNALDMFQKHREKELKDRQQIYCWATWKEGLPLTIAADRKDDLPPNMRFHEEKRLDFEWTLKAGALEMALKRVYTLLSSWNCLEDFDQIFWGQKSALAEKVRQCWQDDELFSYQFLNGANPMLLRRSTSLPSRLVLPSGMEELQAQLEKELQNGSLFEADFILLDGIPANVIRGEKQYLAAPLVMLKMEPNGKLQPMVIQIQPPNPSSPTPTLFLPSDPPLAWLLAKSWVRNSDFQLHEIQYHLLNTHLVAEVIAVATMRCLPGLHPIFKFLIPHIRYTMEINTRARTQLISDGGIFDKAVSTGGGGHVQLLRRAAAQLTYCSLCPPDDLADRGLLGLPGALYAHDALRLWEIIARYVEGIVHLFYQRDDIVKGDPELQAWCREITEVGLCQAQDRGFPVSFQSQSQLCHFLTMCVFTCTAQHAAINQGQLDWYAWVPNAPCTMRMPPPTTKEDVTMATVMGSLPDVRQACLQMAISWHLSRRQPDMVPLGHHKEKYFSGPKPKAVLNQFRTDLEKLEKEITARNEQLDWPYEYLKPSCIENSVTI

For the assay, the target named is Polyunsaturated fatty acid lipoxygenase ALOX12 (Homo sapiens) (UniProt P18054). The assay is described as follows: Activators of 12-hLO (12-human lipoxygenase): 12hLO Cuvette-Based Hit Validation Assay of Followup Compounds. The conditions noted are these: purified 12-hLO, cuvette UV 234 nm product formation. The method, then:
The enzyme activity of 12-hLO was determined by a direct measurement of product formation by monitoring the absorbance at 234 nm in a 2 mL cuvette. IC50 values of inhibitors were obtained by measuring the enzymatic rate at a variety of concentrations (Carroll et al, Segraves et al). This assay was used to validate active or inconclusive putative activators identified in the primary screen (see related BioAssay AIDs). Assay Provider: Holman, T.R., University of California, Santa Cruz Screening Center PI: Austin, Christopher P. Screening Center: NIH Chemical Genomics Center
For control experiments, 2 mL of substrate buffer (10 uM arachidonic acid / 25 mM HEPES / 0.01% (v/v) Triton X-100, pH 8.0) was aliquoted in a cuvette with a magnetic stir bar. After equilibrium was ensured, an aliquot of inhibitor solvent was added (DMSO), and equilibrium was once again assured. The reaction was started by adding enzyme to the cuvette and the reaction was followed until completed. The inhibition experiments were performed as above, except the actual inhibitory compound was added instead of vehicle. To achieve an IC50, typically 5 concentrations of the inhibitor were studied. If the inhibitor concentration was constant, then five different reaction volumes were used. Step \ Parameter \ Value \ Description 1; UV-Vis; 234 nm; Equilibration 2; Reagent; 2 mL; Substrate buffer 3; UV-Vis; 234 nm; Equilibration 4; Reagent; varies; Compound 5; UV-Vis; 234 nm; Equilibration 6; Reagent; 50-200 nM; Enzyme 12-hLO 7; UV-Vis; 234 nm; Enzymatic reaction Step \ Notes 1; Blank cuvette to air. 2; 10 uM AA, 25 mM HEPES, 0.01% Triton X-100, pH 8. 3; No change in absorbance ensured. 4; Compound vehicle or compound in various concentrations depending on potency. 5; No change in absorbance ensured. 6; Enzyme concentration to achieve reaction rate between 0.02 and 0.04 AU/s. 7; Enzymatic reaction visualized until completion.
On to `c1ccc(-c2nc(NCc3cccnc3)c3oc4ccccc4c3n2)cc1`, for which the call was inactive. The same measure, in the same setting: in the case of `COc1ccc(NC2=NCC(Cc3ccc(Br)cc3)S2)cc1` (stereo not given) it was “inactive”; in that of `COc1ccc(-c2n[nH]c(C(F)(F)F)c2-c2cc3ccccc3o2)c(O)c1`, “inactive”; in that of `COc1cc(CNc2ccc(O)cc2)cc(Br)c1OCc1ccccc1F`, “inactive”.

On to `Cc1ccc(C(=O)Nc2nnc(-c3ccco3)o2)cc1`, for which the outcome was inactive. On the same count and under the same terms, in the case of `COc1ccc(-c2[nH]ncc2-c2ccc(Cl)cc2)c(O)c1` it was “inactive”. On the same count and under the same terms, in the case of `CCCOC(=O)c1ccc(Oc2c(-c3ccc(O)cc3O)n[nH]c2C)cc1` it was “inactive”; in that of `Cc1nc(N)sc1-c1csc(N(C)c2ccc(O)cc2)n1`, “inactive”. On the same count and under the same terms, in the case of `CC1=NN(c2ccc(Cl)cc2)C(=O)C1C(c1cccc(O)c1)c1c(C)[nH]n(-c2ccc(Cl)cc2)c1=O` (stereo not given) it was “inactive”; in that of `CSc1ccc(S(=O)(=O)Nc2ccc(S(=O)(=O)Nc3ccc(C)cc3)cc2)cc1`, “inactive”; in that of `O=C(CSc1n[nH]c(-c2ccccc2)n1)c1ccc(O)c(O)c1`, “inactive”. Turning to `COc1cc(CNc2ccc(N3CCCC3)cc2)ccc1OCc1ccccc1`, the call was inactive. In the case of `CCc1cc(-c2n[nH]c(C)c2Oc2ccc(C(C)C)cc2)c(O)cc1O`, the call was inactive. On to `Cc1cccnc1NCc1ccc(O)c2ncccc12`, for which the Potency was 46.4 µM (active). For `COc1ccc2nc(NC(=O)c3cccc(OCc4c(C)noc4C)c3)sc2c1`, the outcome was inactive. As for `Oc1ccc(C2=Nn3c(nnc3-c3ccco3)SC2)cc1O`, the call was inactive. Same read-out and setting: for `Oc1ccc(Cl)cc1-c1cc(-c2ccco2)[nH]n1` the value was “inactive”. For `O=C1c2ccccc2NC(c2ccc(Cl)cc2Cl)N1O` (stereo not given), the Potency is 53.1 µM (active). As for `Oc1ccccc1-c1cc(-c2ccccc2Cl)[nH]n1`, the compound was classed as inactive. Consider `CCOC(=O)CNC(c1ccccc1)c1cc(Br)ccc1NC(=O)CCN1CCOCC1` (stereo not given), for which the Potency is 70 µM (active). In the case of `COc1ccc(-c2n[nH]c(C)c2-c2ccc(Cl)cc2)c(O)c1`, the outcome was inactive. Still for that read-out and setting: for `O=C(Nc1nnc(-c2ccc(Cl)cc2)o1)c1ccccc1Br` the value was “inactive”; for `O=C(Nc1nnc(C2=COCCO2)o1)c1ccc(Cl)cc1`, “inactive”. The same measure, in the same setting: in the case of `Cc1ccc(NC(=O)Nc2cccs2)c(Cl)c1` it was “inactive”. Same read-out and setting: in the case of `Oc1ccc(-c2csc(-c3ccccc3)n2)cc1O` it was “inactive”; in that of `Cc1ccc(S(=O)(=O)Nc2ccc(NC(=O)Nc3cccc(C(F)(F)F)c3)cc2)cc1`, “inactive”; in that of `Cc1[nH]nc(-c2ccc(O)cc2O)c1-c1ccc(Cl)cc1`, “inactive”. Take `Cc1ccc(C(=O)Nc2nnc(-c3ccco3)o2)cc1C`: the call was inactive. As for `O=C(NC(=S)Nc1ccccc1N1CCCC1)c1ccc([N+](=O)[O-])cc1`, the Potency was 66.7 µM (active).

Turning to `Cc1ccc(S(=O)(=O)Nc2nc(C)c(NC(=O)Nc3ccc(Cl)cc3Cl)s2)cc1`, the compound was called inactive. Turning to `Oc1ccc(CN2CCCc3ccccc32)c2cccnc12`, the Potency was 43.6 µM (active). As to `COc1ccc(Cc2nc(C(=O)Nc3ccc(OC)cc3)cs2)cc1`, the outcome was inactive. Still for that read-out and setting: in the case of `N#CC1=C(N)Oc2n[nH]c(-c3cccs3)c2C1C1CCCCC1` (stereo not given) it was “inactive”.

For `COc1ccc(/C=C/c2nc(-c3ccccc3O)n[nH]2)cc1`, the outcome was inactive. As to `COc1cccc(CNc2ccc(S(=O)(=O)Nc3nccs3)cc2)c1O`, the outcome was inactive. `Oc1ccccc1-c1cc(-c2cccc(F)c2)n[nH]1`: the compound was classed as inactive. Same read-out and setting: for `O=C(/C=C/c1ccc(O)c(O)c1)c1ccc(S(=O)(=O)N2CCCCCC2)cc1` the value was “inactive”.

Take `COc1ccc(C(Nc2ccccn2)c2c(NC(=O)c3ccco3)sc(C)c2C)cc1` (stereo not given): the outcome was inactive. Same read-out and setting: for `Cc1[nH]nc(-c2ccc(O)cc2O)c1Oc1ccccc1` the value was “inactive”; for `Cc1cc(Cl)cc(Cl)c1OCC(=O)NCc1ccco1`, “inactive”.
